Measurements: PubChem BioAssay
The source made the active and inactive calls.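 Rule for the calls, unless noted: active = inhibition of the reporter signal at or above 50%; inactive = inhibition below 50%.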

Columns and labels:
[1] = inhibitors of TNFa-induced NFkB p65 translocation, primary screen, imaging, HUVEC, MLSMR starter and 10KST1 sets (AID 438;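 active = inhibition above 20% together with a positive visual image hit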;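 note: compound added about 3h40 before a 20 min TNFalpha stimulation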;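 for inhibition: signal is the nuclear over cytoplasmic p65 intensity ratio per well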); settings: HUVEC TNFa-induced p65 nuclear translocation; cell count: measured here: nuclei count (cytotoxicity indicator), at 2.08 µM; inhibition: at 2 µM, stronger effect = higher value, 0% TNFa-plus-vehicle, 100% no-TNFa wells
[2] = reduction of polyQ htt aggregates in cells – imaging, exon1htt(103Q)mCFP cells, high-content imaging, primary screen (AID 483;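 active = visual image review flags a hit and inhibition of aggregation exceeds 20%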;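 note: compound exposure lasted 3 days before fixation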;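 for nuclei count: percent of the per-plate median nuclei count of sample wells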); settings: exon1htt(103Q)mCFP cell line, aggregate imaging, at 2 µM; inhibition of aggregation: stronger effect = higher value; nuclei count: measured here: cell count, toxicity
[3] = endothelial E-selectin expression blockers – imaging, HUVEC, immunofluorescence, MLSMR starter and 10KST1 sets, primary screen (AID 487;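 active = visually confirmed hit in the image check and inhibition above 20%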;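 for inhibition: signal is fraction of cell area covered by stained E-selectin grains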;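 for nuclei count: 100% = median nuclei count of all wells on the same plate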); settings: HUVEC TNFalpha-induced E-selectin immunofluorescence imaging, at 2 µM; inhibition: stronger effect = higher value; nuclei count: measured here: cell number, toxicity
[4] = target: Voltage-gated potassium channel subunit beta-2 (Rattus norvegicus) (UniProt P62483); experiment: inhibitors of rat Kvbeta2 reductase activity – biochemical, NADPH fluorescence, primary screen (AID 622;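 active = fluorescence slope higher than the sample average by over 3 SD, cut at about -0.22 in these data, passing the limit was not always enough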;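 note: slope of raw intensity against log time taken from 70 to 1610 s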); settings: recombinant KvBeta, 4-cyanobenzaldehyde reduction, at 10 µM, stronger effect = higher value
Chain of Voltage-gated potassium channel subunit beta-2 (Rattus norvegicus) (P62483 whole entry, looked up): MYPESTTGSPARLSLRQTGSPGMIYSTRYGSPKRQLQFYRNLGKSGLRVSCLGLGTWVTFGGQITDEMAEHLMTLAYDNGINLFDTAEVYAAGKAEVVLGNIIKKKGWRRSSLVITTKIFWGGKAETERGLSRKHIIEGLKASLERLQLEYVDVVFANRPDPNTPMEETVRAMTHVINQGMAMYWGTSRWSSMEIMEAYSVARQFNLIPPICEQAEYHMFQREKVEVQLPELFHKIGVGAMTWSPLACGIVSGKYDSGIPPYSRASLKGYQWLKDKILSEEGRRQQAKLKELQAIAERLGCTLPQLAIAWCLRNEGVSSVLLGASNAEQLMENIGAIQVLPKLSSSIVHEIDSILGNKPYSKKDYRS

[5] = target: Voltage-gated potassium channel subunit beta-2 (Rattus norvegicus) (UniProt P62483); experiment: enhancers of rat Kvbeta2 NADPH turnover – biochemical, NADPH fluorescence, primary screen (AID 623;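 active = NADPH fluorescence slope more negative than the mean of all samples by about 3 SD, 99.7% confidence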;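 note: fluorescence intensity change per second fitted from 20 to 320 s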); settings: Recombinant KvBeta, NADPH fluorescence decrease slope, 10 min; at 10 µM; stronger effect = lower value
[6] = target: Alpha-2C adrenergic receptor (Homo sapiens) (UniProt P18825); experiment: compounds altering alpha2C-coupled GIRK flux – cell-based, HEK293 alpha2C/GIRK1/2, thallium flux, primary screen (AID 624;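 active = fluorescence slope after compound addition differing from the mean of all screened samples at 99.7% confidence, in either direction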;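 note: slope of fluorescence ratio to pre-addition baseline per second over 15 to 24 s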); settings: thallium flux BTC fluorescence, at 10 µM, actives lie on both sides
Chain of Alpha-2C adrenergic receptor (Homo sapiens) (P18825 whole entry, looked up): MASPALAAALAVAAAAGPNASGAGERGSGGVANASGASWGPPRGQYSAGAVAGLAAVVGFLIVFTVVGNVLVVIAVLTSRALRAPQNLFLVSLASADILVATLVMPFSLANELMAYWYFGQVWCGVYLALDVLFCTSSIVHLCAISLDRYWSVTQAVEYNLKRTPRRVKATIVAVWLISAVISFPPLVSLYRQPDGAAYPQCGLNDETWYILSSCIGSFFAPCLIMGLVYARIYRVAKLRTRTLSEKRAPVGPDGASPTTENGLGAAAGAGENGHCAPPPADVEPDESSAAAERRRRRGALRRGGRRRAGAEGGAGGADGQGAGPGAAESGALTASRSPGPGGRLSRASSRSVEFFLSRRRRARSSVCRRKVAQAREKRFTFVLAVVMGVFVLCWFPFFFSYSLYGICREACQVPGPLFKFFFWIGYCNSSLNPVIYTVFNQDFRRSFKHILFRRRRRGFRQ

[7] = blockers of RIG-like receptor reporter activation – cell-based, Sendai virus stimulus, luciferase, 10K MLSCN set, TLR/RLR signaling modifier project, primary screen (AID 602276;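 active = inhibition at or above 50% at 10 µM; inactive = inhibition below 50%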;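 note: firefly luciferase from ISG56 promoter only with Renilla not read in this screen; 0% = Sendai virus plus DMSO and 100% = medium plus DMSO without virus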); settings: HEK293 RL24 IRF3 luciferase reporter, at 10 µM, stronger effect = higher value
[8] = TLR3 IRF3 reporter activation blockers – cell-based, poly I:C stimulus, luciferase, 10K MLSCN set, primary screen (AID 602277); settings: HEK293-TLR3 RL24 IRF3 luciferase reporter, at 10 µM, stronger effect = higher value

| Structure (SMILES) | cell count [1] | inhibition [1] | inhibition of aggregation [2] | nuclei count [2] | inhibition [3] | nuclei count [3] | fluorescence slope [4] | NADPH fluorescence slope [5] | slope [6] | inhibition [7] | inhibition [8] |
| --- | --- | --- | --- | --- | --- | --- | --- | --- | --- | --- | --- |
| CCOC(=O)N1CCC(NC(=O)c2cc(C(=O)NC3CCCC3)ccc2CO)CC1 | 467 | 0.8% (inactive) | 14.4% (inactive) | 58.4% | -14.1% (inactive) | 106% | -0.535 (inactive) | -5.1e-05 (inactive) | 0.00598 (inactive) | 11.2% (inactive) | 32% (inactive) |
| COc1ccc(CN(C(=O)c2cccs2)c2nccs2)cc1OC | 457 | 3.9% (inactive) | -1.2% (inactive) | 112% | -60.6% (inactive) | 111% | -0.458 (inactive) | -3e-05 (inactive) | 0.00675 (inactive) | -2.48% (inactive) | 21.6% (inactive) |
| Cc1oc(-c2ccccc2F)nc1CS(=O)(=O)CC(=O)N1CCN(Cc2ccccc2)CC1 | 853 | -4% (inactive) | -23.9% (inactive) | 90.4% | -96.8% (inactive) | 109% | -0.498 (inactive) | -4.4e-05 (inactive) | 0.00602 (inactive) | 6.04% (inactive) | -4.63% (inactive) |
| O=C(CSc1nnc(-c2ccco2)n1-c1ccccc1)N1CCN(C(=O)c2ccco2)CC1 | 537 | -7.8% (inactive) | 27.8% (active) | 59.4% | 0.8% (inactive) | 116% | -0.474 (inactive) | -1.7e-05 (inactive) | 0.00672 (inactive) | 11.5% (inactive) | 31.2% (inactive) |
| Cc1ccc(-n2ncc3c(=O)n(CC(=O)N4CCCc5ccccc54)cnc32)cc1C | 227 | -2.8% (inactive) | 10.4% (inactive) | 93.3% | 9.3% (inactive) | 87.8% | -0.346 (inactive) | -6.2e-05 (inactive) | 0.00504 (inactive) | -13.9% (inactive) | -13.7% (inactive) |
| CC(=O)NS(=O)(=O)c1ccc(NC(=O)c2ccccc2F)cc1 | 515 | -3.9% (inactive) | 23.5% (inactive) | 90.4% | 31.9% (inactive) | 90.8% | -0.383 (inactive) | -3.8e-05 (inactive) | 0.00586 (inactive) | 6.18% (inactive) | 8.62% (inactive) |
| C=CCc1cccc2cc(C(=O)NCc3cccnc3)c(=O)oc12 | 329 | 3.5% (inactive) | -4.3% (inactive) | 101% | 4.6% (inactive) | 117% | -0.437 (inactive) | 1.5e-05 (inactive) | 0.00312 (inactive) | -3.91% (inactive) | 20.3% (inactive) |
| Nc1cc(N)cc(-c2nc3ccccc3o2)c1 | 595 | -1.3% (inactive) | -3.7% (inactive) | 109% | -53.9% (inactive) | 116% | -0.56 (inactive) | -4.4e-05 (inactive) | 0.00618 (inactive) | -12.2% (inactive) | -26% (inactive) |
| Cc1cc(C(=O)OCCO)c(C#N)c(N)n1 | 299 | 8.5% (inactive) | 9.5% (inactive) | 106% | -31.1% (inactive) | 128% | -0.132 (active) | 1.2e-05 (inactive) | 0.00497 (inactive) | 16.3% (inactive) | 18.4% (inactive) |
| COc1ccc2cc(C(=O)NCc3ccco3)c(=Nc3ccc(C(=O)O)cc3)oc2c1 | 507 | -12.8% (inactive) | 19% (inactive) | 96.3% | -56.7% (inactive) | 120% | -0.372 (inactive) | -5.2e-05 (inactive) | 0.00401 (inactive) | 16.4% (inactive) | 3.42% (inactive) |
| Cc1ccc(NC(=O)CC2C(=O)NC3CCCCC3N2C(=O)c2ccc(F)cc2)cc1C (centres undefined) | 461 | -10.3% (inactive) | -9.9% (inactive) | 123% | -55.7% (inactive) | 178% | -0.478 (inactive) | 2.4e-05 (inactive) | 0.00684 (inactive) | 12.1% (inactive) | 15.6% (inactive) |
| Cc1ccc(NC(=O)c2ccco2)cc1NC(=O)CSc1nnc(-c2cccs2)n1C | 379 | -5.5% (inactive) | 16.8% (inactive) | 89.1% | 24.1% (inactive) | 98.1% | -0.394 (inactive) | -5.8e-05 (inactive) | 0.00449 (inactive) | 10.8% (inactive) | 14.1% (inactive) |
| Cc1cccc(-n2nc3c(c2NC(=O)CCC2CCCCC2)CS(=O)C3)c1C (centres undefined) | 637 | -8.7% (inactive) | -46.2% (inactive) | 80% | -27.4% (inactive) | 110% | -0.427 (inactive) | -2.6e-06 (inactive) | 0.00515 (inactive) | 10.6% (inactive) | 37.7% (inactive) |
| COc1ccccc1NC1=NC(c2ccc(Cl)cc2)N=C(N)N1 (centres undefined) | 395 | 5.2% (inactive) | -17.1% (inactive) | 35.1% | -308% (inactive) | 124% | -0.299 (inactive) | -4.5e-05 (inactive) | 0.0046 (inactive) | 29.3% (inactive) | 49.9% (inactive) |
